Inconclusive results are not listed. Where a call stands in place of a potency, no number is given. Calls of active or inactive are those of the source. The call rests on the fitted dose curve; in most records, active means well fitted curve in the direction sought with a large enough effect; inconclusive means small, poorly fitted or top-dose-only effect, or another doubt; inactive means no such curve, though single readings can be large; an effect the other way counts as inactive or inconclusive.
Columns and labels:
[1] = target: Glutathione peroxidase 1 (Homo sapiens) (UniProt P07203); assay: Primary qHTS Assay for Inhibitors of Recombinant Selenoprotein Glutathione Peroxidase 1 (GPX1) (AID 1845191); further: nearly all actives have a fitted effect of over 65% in size; further: potency means the concentration at half of the fitted maximal effect
How it was run: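 GR-coupled readout: NADPH consumption tracked by fluorescence, ex 340/em 450 nm, at t=0 and after 15 min at RT. Final mix 10 nM GPX1, 1 mM GSH, 0.5 mM CHP, 0.5 mM NADPH, 100 nM GR, 0.01% BSA, following 30 min enzyme–compound preincubation.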

[2] = target: Phospholipid hydroperoxide glutathione peroxidase GPX4 (Homo sapiens) (UniProt P36969); assay: Primary qHTS Assay for Inhibitors of Recombinant Selenoprotein Glutathione Peroxidase 4 (GPX4) (AID 1845192); further: nearly all actives have a fitted effect of over 65% in size
How it was run: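 Steps: GPX4 plus compound, 30 min RT; add GR/GSH/NADPH master mix; start with cumene hydroperoxide; read 340/450 nm fluorescence at 0 and 15 min. Finals were 200 nM GPX4, 1 mM GSH, 0.5 mM CHP, 0.5 mM NADPH, 100 nM GR.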

[3] = target: Luciferin 4-monooxygenase (Photinus pyralis) (UniProt P08659); assay: Primary firefly luciferase (FLuc) qHTS assay for identification of artifact compounds. (AID 1845220); settings: outcome: dose series up to 54.1 µM unless noted; further: nearly all actives have a fitted effect of over 60% in size
How it was run: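 D-luciferin and ATP (10 uM each, final) in Tris acetate buffer pH 7.6 were incubated with compounds for 15 min at room temperature. The reaction was started with 10 nM Photinus pyralis luciferase and luminescence read after 5 min. Percent inhibition was fitted to a 4-parameter Hill equation.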

[4] = system: Nanoluciferase (engineered Oplophorus gracilirostris luciferase); assay: Primary Nanoluciferase (NLuc) qHTS assay for identification of artifact compounds. (AID 1845222); further: series mostly up to about 54 µM
How it was run: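 Diluted conditioned medium from NLuc-expressing S16 cells treated with compounds for 15 min at room temperature, then Nano-Glo substrate added; luminescence read after 5 min. Percent inhibition versus no-enzyme and DMSO controls fitted to 4-parameter Hill equation.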

[5] = Quantitative High-Throughput drug screen in 47 multiple myeloma cell lines against the NCATS MIPE library collection: Delta47_JCRB cell viability assay (AID 1918925; further: nearly all actives have a fitted effect of over 45% in size; further: potency means the concentration at half of the fitted maximal effect)
How it was run: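 Myeloma cells (500 per well) were exposed to MIPE 4.0 compounds by pin transfer and incubated 48 hours at 37C, 5% CO2. Viability was read as ATP by CellTiter-Glo luminescence, normalised to DMSO (100%) and media-only (0%) wells.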

[6] = Quantitative High-Throughput drug screen in 47 multiple myeloma cell lines against the NCATS MIPE library collection: FR4_PLB cell viability assay (AID 1918924; further: nearly all actives have a fitted effect of over 35% in size; further: potency means the concentration at half of the fitted maximal effect)
How it was run: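 We plated 500 myeloma cells per well, pinned in MIPE 4.0 compounds, and incubated for 48 hours at 37C. ATP was then quantified with CellTiter-Glo, with DMSO and media-only wells defining 100% and 0%.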

Sequence of Glutathione peroxidase 1 (Homo sapiens) (P07203 whole entry, looked up): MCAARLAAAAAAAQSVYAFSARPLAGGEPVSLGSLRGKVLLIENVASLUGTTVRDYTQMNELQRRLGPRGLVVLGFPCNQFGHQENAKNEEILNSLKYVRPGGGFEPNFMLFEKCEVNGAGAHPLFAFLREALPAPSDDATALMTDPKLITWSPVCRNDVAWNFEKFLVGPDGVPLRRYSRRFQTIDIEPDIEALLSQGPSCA
Sequence of Phospholipid hydroperoxide glutathione peroxidase GPX4 (Homo sapiens) (P36969 whole entry, looked up): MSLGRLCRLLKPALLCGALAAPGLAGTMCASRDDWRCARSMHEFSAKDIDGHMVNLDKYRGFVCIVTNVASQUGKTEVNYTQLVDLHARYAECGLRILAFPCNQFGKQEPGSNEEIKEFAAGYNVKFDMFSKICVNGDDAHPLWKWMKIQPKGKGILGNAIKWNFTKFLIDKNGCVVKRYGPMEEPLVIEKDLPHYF

O=c1[nH]c2ccc(Cl)cc2c(N[C@@H]2CN3CCC2CC3)c1-c1nc2ccccc2[nH]1
Potency [1]: inactive
Potency [2]: inactive
outcome [3]: inactive
outcome [4]: inactive
Potency [5]: 0.0935 µM (active)

CN1CCN(c2ccc([N+](=O)[O-])c3no[n+]([O-])c23)CC1
Potency [1]: 18.3 µM (active)
Potency [2]: inactive
outcome [3]: inactive
Potency [5]: 8.33 µM (active)

CC(C)(C)c1cc(C=C(C#N)C#N)cc(Br)c1O
Potency [1]: inactive
Potency [6]: 26.4 µM (active)
Potency [5]: 16.6 µM (active)

O=[N+]([O-])/N=C1\NCCN1Cc1ccc(Cl)nc1
Potency [1]: inactive
Potency [2]: inactive

O=C(O)[C@@H]1CCN1
Potency [1]: inactive
Potency [2]: inactive

c1ccc2c(CN3CCNCC3)cccc2c1
Potency [1]: inactive
Potency [2]: inactive
Potency [6]: inactive
Potency [5]: inactive

— PubChem BioAssay (NCATS)
